Experimental data from the supplement of paper PMC10412459.

Tested on: K562 SF3B1 K700E vs K562 SF3B1 WT
Experiment: surviving fraction ratio K562 SF3B1 K700E / K562 SF3B1 WT (each relative to DMSO); higher = less selective killing of SF3B1 K700E cells
Conditions: 5 days
Procedure: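 Drug-sensitivity screen of an in-house 80-compound library in isogenic K562 SF3B1 K700E versus SF3B1 WT cells. 250 cells/well in 384-well plates were exposed 24 h after seeding to 0.5-1000 nM compound for 5 days, and viability was read by CellTiter-Glo. Surviving fraction is relative to DMSO, and the value is the ratio of surviving fraction in K700E to WT cells; the paper calls ratio <0.6 with P<0.01 selective.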

SMILES	surviving fraction ratio K562 SF3B1 K700E / K562 SF3B1 WT (0.5nM)	surviving fraction ratio K562 SF3B1 K700E / K562 SF3B1 WT (1nM)	surviving fraction ratio K562 SF3B1 K700E / K562 SF3B1 WT (5nM)	surviving fraction ratio K562 SF3B1 K700E / K562 SF3B1 WT (10nM)	surviving fraction ratio K562 SF3B1 K700E / K562 SF3B1 WT (50nM)	surviving fraction ratio K562 SF3B1 K700E / K562 SF3B1 WT (100nM)	surviving fraction ratio K562 SF3B1 K700E / K562 SF3B1 WT (500nM)	surviving fraction ratio K562 SF3B1 K700E / K562 SF3B1 WT (1000nM)
CC(=O)c1c(C)c2cnc(Nc3ccc(N4CCNCC4)cn3)nc2n(C2CCCC2)c1=O	0.861	0.89	0.743	0.796	0.826	0.882	0.849	0.864
O=C(O)C1(C(=O)O)CCC1.[NH2-].[NH2-].[Pt+2] [carboplatin]	0.765	0.799	0.905	0.829	0.917	0.764	0.917	0.762
COc1cc2ncnc(Nc3ccc(F)c(Cl)c3)c2cc1NC(=O)/C=C/CN1CCCCC1	0.911	0.948	0.89	0.805	0.886	0.945	0.756	0.642
C=CCNC1=C2C[C@@H](C)C[C@H](OC)[C@H](O)[C@@H](C)/C=C(\C)[C@H](OC(N)=O)[C@@H](OC)/C=C\C=C(/C)C(=O)NC(=CC1=O)C2=O	1.01	0.993	0.811	0.776	0.41	1.81	1.31	1.24
Cc1nc(Nc2ncc(C(=O)Nc3c(C)cccc3Cl)s2)cc(N2CCN(CCO)CC2)n1 [dasatinib]	1.18	2.2	1.86	1.39	1.23	1.42	1.72	1.65
